VACV Venus inh: inhibitors of vaccinia virus (Venus reporter); actives 0.46% (n = 330,000); Potency, µM (doses to about 36.5 µM), without a hit: at the highest dose activity change, negative = inhibition, hits mostly inhibitors; Vaccinia virus Venus reporter expression, fluorescence; calls by dose curve; tested in A549 cells; further: potency means the concentration at half of the fitted maximal effect; nearly all actives have a fitted effect of over 30% in size
FMDV antiviral: blocks foot and mouth disease virus. FMDV antiviral cell-based qHTS. Potency, µM (titrated, usually from 57.9 µM), inactives show top-dose activity change, negative = inhibition, usual class: inhibitors. actives 1.2% (n = 410,000). AID 1159524; calls by dose curve; tested in HEK293T cells; further: read-out not given here; potency means the concentration at half of the fitted maximal effect; nearly all actives have a fitted effect of over 45% in size
Sm TGR inh: inhibitors of Schistosoma mansoni thioredoxin glutathione reductase; Q962Y6; purified TGR, DTNB reduction, TNB absorbance 405 nm; Potency, µM (doses to about 114 µM), for inactives: at the highest dose activity change, negative = inhibition, actives largely listed as inhibitors; actives 3% (n = 360,000); AID 485364; further: potency means the concentration at half of the fitted maximal effect; nearly all actives have a fitted effect of over 60% in size
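TGR 20 nM + NADPH 100 uM (dispensed conc.), cpd preinc 15 min RT; start with NADPH (500 uM addition) then DTNB (15 mM addition). Kinetic TNB absorbance, 405 nm filter. Four-parameter Hill fit across titration.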
Vaccinia mCherry: inhibitors of vaccinia virus infection (mCherry reporter signal); actives 0.63% (n = 310,000); Vaccinia virus mCherry reporter infection, fluorescence; Potency, µM (doses to about 36.5 µM), without a hit: at the highest dose activity change, negative = inhibition, most hits filed as inhibitors; calls by dose curve; tested in A549 cells; further: potency means the concentration at half of the fitted maximal effect; nearly all actives have a fitted effect of over 35% in size
HCV inhibitor: HCV inhibition; Huh7.5.1 HCVcc-Cre infection, luciferase reporter, 44 h; Potency, µM (highest dose often 41.8 µM), for the others: at the top dose activity change, negative = inhibition, most hits filed as inhibitors; actives 3.4% (n = 340,000); AID 651820; further: potency means the concentration at half of the fitted maximal effect
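1,000 cells/well; 4 h culture; + compound; + HCVcc-Cre (~0.5 moi); 44 h; luciferase substrate, RT 15 min; read 15 sec.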
HCMV antiviral: human cytomegalovirus inhibition; HFF cells, HCMV-luciferase reporter, 72 h; stronger effect = lower value; activity change, negative = inhibition, % at 57.5 µM; actives 4.5% (n = 410,000); in the data active means activity change below about -60%; inconclusive means no clear call, values can overlap the other calls; inactive means above about -39%
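HFF cells seeded 16 h at 37C, treated with compounds, infected with luciferase-reporter HCMV at MOI 1 PFU/cell; luciferase read at 72 h post infection, normalized to buffer-only and Salinomycin controls.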
* hit, by the source's call; i = inactive; u = inconclusive; x = no result given; [ ] = another dose, or the depositor's remark. An excerpt weighted towards active compounds, which were near 9.3% of everything screened. Unless noted, the call rests on the fitted dose curve; in most records, active means well fitted curve in the direction sought with a large enough effect; inconclusive means small, poorly fitted or top-dose-only effect, or another doubt; inactive means no such curve, though single readings can be large; an effect the other way counts as inactive or inconclusive. On the % scale 0 is the no-effect control and ±100 the full control effect.

SMILES	VACV Venus inh	FMDV antiviral	Sm TGR inh	Vaccinia mCherry	HCV inhibitor	HCMV antiviral
CCOC(=O)N1CCC(NC(=O)c2ccc3c(c2)N=C(CC)c2cc(C)ccc2S3)CC1	-26%	u	-19%	-26%	3.2µM*	0
Cc1nc(NC(=O)c2ccccc2)sc1-c1csc(Nc2ccc(C(=O)O)cc2)n1	-1%	-3%	-20%	i	u	0
Cc1ccc(C)c(S(=O)(=O)c2nnn3c2nc(NCc2cccs2)c2sccc23)c1	-29%	-11%	3%	-29%	x	-38
Cc1ccc(SCc2cc(=O)[nH]c(/N=C(\N)Nc3ccccc3Sc3ccccc3)n2)cc1	-6%	-18%	1%	-12%	15%	-94*
CCCC(=O)Nc1ccc(N2CCN(S(C)(=O)=O)CC2)cc1	0%	4%	3%	i	13%	-5
Oc1c(CN2CCCCC2)cc(COCc2ccccc2)c2cccnc12	u	-28%	35µM*	2.5µM*	10µM*	-96*
COc1cccc(CNC(=O)C2CCN(c3ncnc4c3nc3n4CCCCC3)CC2)c1	-12%	-10%	7%	-13%	25%	u
Fc1ccc(CSc2nnc3ccc(-c4ccncc4)nn23)cc1	-9%	-14%	-2%	-22%	10%	37
Cc1sc2c(c1C)c(=O)n(CCc1ccccc1)c(=O)n2Cc1cccc(F)c1	-10%	u	2%	-8%	x	-18
CC(=O)c1ccc(OCc2cc(C(=O)N3CC4C[C@@H]5CC3C[C@H](C4)C5)no2)cc1	-24%	-10%	-26%	-29%	u	29
C/C(=N\NC(=O)C1CC1)c1cccc(NC(=O)c2cccc(Cl)c2)c1	x	x	2%	x	x	x
CC(=O)C1=C(c2ccc(Br)cc2)C(=O)c2ccccc2C1=O	6%	3.2µM*	u	-15%	u	u
CCCCn1nc(NC(=O)CC)c2cc3cc(OC)ccc3nc21	x	10%	1%	x	u	16
Cc1nn(CC(=O)O)c(C)c1C	x	u	0%	x	10%	-90*
COCCCNC(=O)c1ccc2c(c1)N=C(C)c1c(C)ccc(C)c1S2	-29%	-25%	0%	-30%	x	x
O=C(Cn1c(NCCO)nc2ccccc21)c1ccc([N+](=O)[O-])cc1	-5%	-6%	5%	u	11%	-33
COc1ccnc(Oc2ccccc2)c1C(=O)N/C=N/OCc1ccc(F)cc1Cl	-6%	x	3%	-3%	-9%	-28
CCOC(=O)N=Nc1c2ccccc2c2nc3no[nH]c3nc12	0.5µM*	2µM*	58%	0.5µM*	0.56µM*	-100*
COc1cc(/C=C2\SC(N)=NC2=O)ccc1O	u	14%	-28%	-17%	u	-75*
CCCN(C(=O)CSc1ncnc2sccc12)c1c(N)n(Cc2ccccc2)c(=O)[nH]c1=O	x	-8%	2%	x	0%	-29
COc1ccc(/C=C2\N=C3CCCCCN3C2=O)cc1OC	x	24%	2%	x	3%	-6
CSc1nnc(NC(=O)CCc2ccccc2)s1	x	39%	5%	x	-4%	-4
Cc1ccc(S(=O)(=O)NNC(=O)CC#N)cc1	-8%	7%	5%	i	11%	11
CCc1nc(-c2ccc(OC)c(OC)c2)cc2cc(OC)c(OC)cc12	-7%	-22%	-1%	-8%	3.2µM*	1
COc1cc(CNn2nnnc2N)cc(Br)c1OCC(=O)NC(C)(C)C	x	0%	5%	x	0%	-3
SMILES	VACV Venus inh	FMDV antiviral	Sm TGR inh	Vaccinia mCherry	HCV inhibitor	HCMV antiviral
Fc1ccc(Cn2ccc(-c3cnc(-c4ccccc4)s3)n2)cc1	u	-4%	3%	x	10µM*	u
COCCCNC(=O)c1c(N)n(Cc2ccco2)c2nc3ccccc3nc12	x	u	4µM*	x	-16%	19
Cn1c(CSCc2ccc(Cl)c(Cl)c2)n[nH]c1=S	-24%	u	-14%	u	-1%	-67*
COc1ccccc1N/C(N)=N/c1nc(CSc2ccc(C)cc2)cc(=O)[nH]1	-22%	u	6%	u	u	u
CC(=O)c1cn(CCOc2cc(C)ccc2C)c2ccccc12	-7%	u	-11%	-13%	1.8µM*	-32
CN(CCNC(=O)c1cc2c(=O)n(C)c3ccccc3c2n1C)Cc1ccccc1	-5%	-29%	28µM*	-17%	u	44
Cc1nc(C)c(C(=O)Nc2ccc(Oc3ccccc3)cc2)o1	-18%	-30%	3%	-4%	u	-89*
COc1cccc(C(=O)C2CCCN(C(=O)CCc3scnc3C)C2)c1 (stereo not given)	-6%	-14%	0%	-5%	-11%	5
CCOc1cc2c(cc1OCC)-n1cccc1C(c1ccc(C(C)C)cc1)NC2 (stereo not given)	-12%	u	15%	u	u	-68*
CCOc1ccc(N2C(=O)/C(=C\c3ccc(O)c(OC)c3)S(=O)(=O)C2c2cccc([N+](=O)[O-])c2)cc1 (stereo not given)	x	u	-3%	x	-1%	23
O=C(COC(=O)CCN1C(=O)/C(=C\C=C\c2ccccc2)SC1=S)Nc1ccc(Br)cc1	-1%	u	x	-26%	-1%	-74*
O=C(CCc1cn(Cc2ccccc2F)c2ccccc12)NCc1ccc(Cl)cc1	-11%	10µM*	41%	-12%	x	-27
Cc1cccc(NC(=O)/C(C#N)=C/c2ccccc2Cl)n1	x	-6%	-31%	x	11%	u
CN=C1S/C(=C\c2ccc(N3CCCC3)c(F)c2)C(=O)N1C	-7%	9%	-4%	u	-17%	35
CC(Oc1ccccc1)C(=O)NCc1cccnc1 (stereo not given)	-16%	15%	0%	-2%	5%	23
CC1CCN(C(CC(=O)c2ccccc2)C(=O)c2ccccc2)CC1 (stereo not given)	22%	-17%	x	-4%	-10%	-86*
COc1cc(Cl)c(NS(=O)(=O)c2ccc(-c3cnc(C4CC4)o3)cc2)c(OC)c1	u	u	-1%	u	x	-76*
C=CCOC(=O)C1=C(C)N=c2s/c(=C3\C(=O)N(CC(=O)O)c4ccccc43)c(=O)n2C1c1ccc(OC)cc1 (stereo not given)	5%	u	18µM*	-15%	19%	u
CN(Cc1ccccc1)C(=O)COC(=O)c1cc(NS(=O)(=O)c2cccs2)ccc1O	x	u	7%	x	10µM*	-22
O=[N+]([O-])c1ccc(NNC(=S)Nc2ccc(F)cc2)cc1	u	0%	-25%	u	u	-99*
Cn1c(=O)oc2cc(NC(=O)CCl)ccc21	x	u	10µM*	x	u	-106*

Compound activity deposited in PubChem by National Center for Advancing Translational Sciences (NCATS).
